Laboratory results from PubChem BioAssay AID493085 (Broad Institute, 2011).
The whole screen tested about 2,400 compounds, of which about 360 (15%) were called active. About 5% were inconclusive and are not listed.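 Rule for the calls: active = falling-signal curve with half-maximal concentration at or below ten times the top tested dose; inconclusive = flat fit at 30 to 70% inhibition, or poor fit; inactive = signal rise, flat within 30%, or potency beyond limit.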 Not all results are given here. Entries with a potency or affinity are not part of this list.

Test: Tet-On RFP internal-standard readout, HSF1 screen, dose response, cell-based, NIH3T3 R4, HSE-GFP and Tet-On RFP, cherry-pick, set 3 (AID 493085);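 note: cells heat shocked 2 h at 42 °C with doxycycline to induce reporters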
Conditions: NIH3T3 R4 HSE-GFP/Tet-RFP reporter, fluorescence, 48 h; series mostly up to 19.5 µM

outcome, inactive:
COc1cc2cc(CN(C(=O)NC3CCCCC3)C3CCCC3)c(=O)[nH]c2cc1OC
COc1ccc(/C=N/NC(=O)CN(C)S(=O)(=O)c2ccc(NC(C)=O)cc2)cc1
CCOC(=O)c1c(C)n(C)c2ccc(OC)c(NC(=O)CN3CCSCC3)c12
COc1ccc(C(=O)C2CCCN(Cc3ccc(NC(C)=O)cc3)C2)cc1OC (stereo unspecified)
Nc1nc(Cl)nc2c1ncn2C1CC(O)C(CO)O1 (stereo unspecified)
Cc1oc(-c2cc3c(cc2Cl)OCO3)nc1CN1CCCC1c1ccc(F)cc1 (stereo unspecified)
Cc1c(Cl)cccc1NC(=O)CS(=O)(=O)c1ccccc1
CC(C)n1cc(/C=N/Nc2ccc(C(=O)O)cc2)c2ccccc21
COc1cccc(-c2cccc(NC(=O)C3CCN(Cc4ccon4)CC3)c2)c1
CCOC(=O)N1CCN(C(=O)C2CCN(Cc3ccc(OC)cc3OC)CC2)CC1
Cc1ccnc(NS(=O)(=O)c2ccc(NC(=O)COc3ccccc3)cc2)n1
Cc1nc(C(=O)NNC(=O)c2cccc(Cl)c2)c(C(F)(F)F)o1
O=C(Cc1ccccc1)Nc1nc2ccccc2s1
O=C(COc1ccccc1C(=O)O)Nc1ccc(SC(F)F)cc1
N/C(CC(=O)Nc1ccc(F)cc1)=N\O
Cc1ccccc1C(=O)Nc1nnc(CC(=O)N/N=C/c2ccco2)s1
Cc1cc(C)nc(NC(=O)COc2cc(Cl)cc(Cl)c2)n1
COc1cccc(CC(=O)N[C@@H](CCSC)c2nc3ccccc3[nH]2)c1
CCOc1ccc(N=C(NN)c2ccc3ccccc3n2)cc1
Cc1ccc(S(=O)(=O)c2ccc(Oc3ccccc3)cc2)cc1
O=[N+]([O-])c1ccccc1Nc1cccnc1
O=C(NCc1ccccc1)C1CCCN(S(=O)(=O)c2cccc3nsnc23)C1 (stereo unspecified)
Cc1nc2sc3c(NCc4ccco4)ncnc3c2c2c1COC(C)(C)C2
Nc1nc(NCc2ccco2)nc(NC2CCCCC2)c1[N+](=O)[O-]
CC(C)CCc1c(O)nc(SCC(=O)N2CCCCCC2)[nH]c1=O
O=C(O)COc1ccc(/C=N/NC(=O)c2ccccc2Br)cc1
CCCc1cc(=O)oc2cc(C)cc(OCC(=O)NCCCn3ccnc3)c12
O=C(CC(Nc1ccccc1Cl)C(=O)OCC(=O)c1cccs1)c1ccccc1 (stereo unspecified)
COc1ccc2oc(=O)c(N3C(=O)c4ccccc4C3=O)cc2c1
COc1cc(C2NC(=O)NC(C)=C2C(=O)OCC2CCCO2)ccc1O (stereo unspecified)
CC1(C)CC(NCc2ccc3c(c2)OCO3)CCO1 (stereo unspecified)
